Bioassay records as filed in PubChem.
gsp ag: activates gsp, the McCune-Albright syndrome mutation | 340,000 tested, 0.13% active | gsp mutant cells, cAMP HTRF, 30 min | Potency, µM (highest dose often 76.9 µM), without a hit: top-dose activation (cAMP increase), most hits filed as activators | AID 624287; active = well fitted activation curve with a large enough effect; inconclusive = small, poorly fitted or top-dose-only effect, or another doubt; inactive = no such curve, though single readings can be large or run the other way; cell line not stated here;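 also: phosphodiesterase inhibitor Ro 20-1724 added with compounds to block cAMP breakdown; potency is read from the fitted curve at half-maximal effect; nearly all actives have a fitted effect of over 60% in size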
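Cells stably selected in G418 were plated at 2000/well, grown 16-24 hr, then given compounds in DMSO with the PDE inhibitor […] (300 uM solution added) for 30 min at 37C; cAMP was read by HTRF.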
Coupling enz: counter-screen for Giardia aldolase inhibitors: coupling enzyme system; coupling enzyme system counterscreen, AmpLite Red fluorescence; activity change, negative = inhibition, % at 58.2 µM, hits read low; 290,000 tested, 0.67% active; AID 2472; in the data active = activity change below about -30%; also: % is scaled to controls: 0 for no effect and ±100 for the full control effect
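Counterscreen lacking aldolase: glyceraldehyde-3-phosphate coupling-enzyme reagent preincubated 10 min at RT with compound (at 57.5 uM final), then substrate/coupling system with AmpLite Red added; fluorescence read at 525/598 nm after 20 min RT.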
RXFP1 antag: blocks the human relaxin receptor RXFP1; Q9HBX9; HEK293-RXFP1, relaxin-stimulated cAMP HTRF, 30 min; active compounds read low; activity change, negative = inhibition, % at 57.5 µM; 350,000 tested, 0.59% active; AID 1259400;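 active = activity change of -60% or lower, but not beyond a set lower limit; inconclusive = change between -60% and -40%, or beyond the set limit; inactive = change above -40%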; also: % is scaled to controls: 0 for no effect and ±100 for the full control effect
Target sequence (Q9HBX9 whole entry, looked up): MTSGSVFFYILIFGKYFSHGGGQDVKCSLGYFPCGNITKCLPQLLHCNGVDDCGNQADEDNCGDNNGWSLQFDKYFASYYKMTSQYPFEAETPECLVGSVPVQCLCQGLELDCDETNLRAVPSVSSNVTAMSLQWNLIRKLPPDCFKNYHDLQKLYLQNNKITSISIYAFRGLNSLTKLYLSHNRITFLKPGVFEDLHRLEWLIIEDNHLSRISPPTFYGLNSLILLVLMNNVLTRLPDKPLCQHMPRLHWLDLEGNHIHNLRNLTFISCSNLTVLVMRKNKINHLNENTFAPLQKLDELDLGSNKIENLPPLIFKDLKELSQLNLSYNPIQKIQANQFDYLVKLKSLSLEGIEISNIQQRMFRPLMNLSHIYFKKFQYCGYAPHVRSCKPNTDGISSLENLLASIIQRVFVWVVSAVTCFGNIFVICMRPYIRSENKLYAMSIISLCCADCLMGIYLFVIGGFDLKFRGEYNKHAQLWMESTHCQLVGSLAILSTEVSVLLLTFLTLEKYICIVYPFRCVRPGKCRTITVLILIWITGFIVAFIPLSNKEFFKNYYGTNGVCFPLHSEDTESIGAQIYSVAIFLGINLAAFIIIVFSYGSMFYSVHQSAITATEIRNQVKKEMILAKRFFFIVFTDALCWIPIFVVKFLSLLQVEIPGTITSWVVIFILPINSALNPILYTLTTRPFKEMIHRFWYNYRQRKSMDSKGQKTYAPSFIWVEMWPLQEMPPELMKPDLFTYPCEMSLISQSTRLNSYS
gsp antagonist: gsp mutant antagonism | Potency, µM (series often up to 76.9 µM), without a hit: top-dose activity change, negative = inhibition, actives largely listed as inhibitors | AID 624288 | 340,000 tested, 0.4% active | gsp-mutant cells, cAMP HTRF, 30 min; calls by dose curve; cell line not stated here;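 also: intracellular cAMP measured with PDE inhibitor Ro 20-1724 present during compound exposure; potency is read from the fitted curve at half-maximal effect; % is scaled to controls: 0 for no effect and ±100 for the full control effect; nearly all actives have a fitted effect of over 65% in size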
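G418-selected cells were plated in DMEM/10% FBS for 16-24 h at 37C, then treated with compounds plus the PDE inhibitor […] (300 uM solution added) for 30 min at 37C. Intracellular cAMP was measured by HTRF after 30 min lysis at room temperature.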
Giardia kill: Giardia lamblia killing; Giardia lamblia trophozoite viability; activity change, % at 7.66 µM, hits read low; 340,000 tested, 0.15% active; AID 540267; in the data active = activity change below about -80%; inconclusive = between about -30% and that limit;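 also: parasites exposed to compound for two days anaerobically before the ATP read; % is scaled to controls: 0 for no effect and ±100 for the full control effect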
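ATP-content bioluminescence gauges trophozoite survival. Cells (100/well) receive compound and incubate anaerobically for 48 hrs at 37 deg C; detection reagent follows for 15-30 min at room temperature.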
RXFP1 agonist: RXFP1 (human) receptor agonism; HEK293T-RXFP1 cAMP TR-FRET, 30 min; response scale: percent of porcine relaxin response, buffer zero; Potency, µM (highest dose often 57.5 µM), without a hit: top-dose activation, actives largely listed as activators; AID 2676; Q9HBX9; 370,000 tested, 0.3% active; active = well fitted activation curve with a large enough effect; inconclusive = small, poorly fitted or top-dose-only effect; also: potency is read from the fitted curve at half-maximal effect; % is scaled to controls: 0 for no effect and ±100 for the full control effect; nearly all actives have a fitted effect of over 60% in size
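Agonist response is measured as cAMP accumulation in an RXFP1-transfected HEK293T line under PDE4 inhibition. Values are scaled between buffer-only and 29 nM porcine relaxin, and EC50s come from standard Hill equation fits.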
* = called active by the depositor; ? = inconclusive; . = no result given; ! = not active in a repeat; [ ] = another dose, or the depositor's remark. This is a sample that favours compounds with a hit; in the whole collection about 1.6% have one here.

SMILES	gsp ag	Coupling enz	RXFP1 antag	gsp antagonist	Giardia kill	RXFP1 agonist
Cc1ccc(C(=O)N2CCc3cc(CNC(=O)c4ccnn4C)ccc32)cc1	.	.	5.1	.	.	-0.2%
CCn1c(O)c(N=Nc2ccc3ccccc3n2)c2ccccc21	-2.1%	-4.2	-3.8	-6.3%	34.0	4.0%
Nc1ccn([C@@H]2O[C@H](CO)[C@@H](O)C2(F)F)c(=O)n1	.	.	-7.9	.	.	.
CCN(CC)CCOC(=O)c1ccc(N/C=C(/C#N)c2nc(-c3ccc4c(c3)OCO4)cs2)cc1	-1.3%[15.4 µM]	-0.1	-8.0	3.5%	-102.8*	-0.2%
COc1cccc2cc(C(=O)Nc3ccc(F)cc3)c(=Nc3ccc(C(=O)O)cc3)oc12	-23.6%	2.2	-2.1	11.2µM*	-21.9	-0.7%
COCCN(C(=O)COC(=O)C1(c2ccccc2)CC1)c1c(N)n(CC(C)C)c(=O)[nH]c1=O	-24.8%	.	0.9	4.9%	-7.4	0.7%
O=C(NCCSc1c[nH]c2ccccc12)c1ccc(Br)o1	-24.3%	0.2	-10.4	-2.2%	-25.9	0.0%
COc1ccc(-n2nc(C(=O)NCC(=O)NCCCN3CCOCC3)c3ccccc3c2=O)cc1Cl	40.7%[15.4 µM]	0.9	16.7	14.6%	-5.9	?
N#C/C(=N\Nc1ccccc1Cl)C(=O)c1ccccc1	-25.4%	-3.1	-3.5	?	-4.0	-0.2%
O=C(c1cc(COc2ccc3ncccc3c2)on1)N1CCC(O)CC1	1.8%[15.4 µM]	0.3	-11.2	-7.9%	19.7	1.3%
CCOc1ccccc1NC(=O)N1CC(C)Oc2ccc(Cl)cc21 (stereo not given)	.	.	-82.9*	.	.	1.1%
COc1ccc(-c2cc(-c3cc(C)ccc3O)[nH]n2)cc1	25.7%	-3.9	-99.7*	-19.1%	-2.5	1.5%
CCN(CC)CCCN(C(=O)c1ccco1)c1nc(-c2ccc(C)cc2)cs1	23.6%	-0.6	-14.2	10.7%	30.5	-0.1%
Cc1csc(NC(=O)CSc2nc3[nH]c(=O)cc(O)c3s2)n1	19.1%[15.4 µM]	.	1.9	-4.9%	-87.1*	.
CN(C)c1ccc(C(=C2C=CC(=[N+](C)C)C=C2)c2ccc(N(C)C)cc2)cc1	.	-57.7*	?	.	.	.
COc1ccc(NC(=O)c2ccc3c(SCC(=O)O)c4c(nc3c2)CCC4)c(OC)c1	.	.	.	.	.	12.7%
CCCCCN(CCCOC)C(=O)C(CCC(=O)O)NC(=O)c1ccc(Cl)c(Cl)c1 (stereo not given)	.	.	-26.6	.	.	.
COc1cc(C=O)c([N+](=O)[O-])cc1OC	.	-61.3*	.	.	.	.
NC(=O)CSc1ncc2c(n1)-c1ccccc1N(Cc1ccc(Cl)cc1)S2(=O)=O	.	.	0.7	.	.	0.3%
CCN(CC)S(=O)(=O)c1cccc(C(=O)Nc2cc(C)on2)c1	15.9%	0.7	1.5	50.1µM*	9.3	-0.1%
CCn1c(=O)c2sccc2n2c(CCCC(=O)NCc3cccnc3)nnc12	?	3.5	-7.1	11.2%	16.0	17.8µM*
Cc1nnc(N/N=C/c2ccc([N+](=O)[O-])cc2)n1N	9.1%[15.4 µM]	-44.8*	2.5	8.1%	-11.6	-2.6%
O=C(Nc1ccccc1)N1CCc2c([nH]c3ccccc23)C1C(F)(F)F (stereo not given)	-0.7%	1.6	1.4	-8.7%	-5.4	0.2%
Cc1ccc(CNC(=O)CSc2ccsc2[N+](=O)[O-])cc1	13.9%	0.7	-30.3	2.8%	-88.0*	-0.8%
COc1cc2c(cc1NC(=O)C(C)Sc1ccc(NC(C)=O)cc1)oc1ccccc12 (stereo not given)	?	-8.2	-13.8	20µM*	20.7	0.0%
SMILES	gsp ag	Coupling enz	RXFP1 antag	gsp antagonist	Giardia kill	RXFP1 agonist
CCOc1ccc(C(=O)c2cn(CC(=O)Nc3ccc(F)cc3)c3cc4c(cc3c2=O)OCO4)cc1	.	.	.	.	.	10.2%
CC1(C)Cc2c(sc3nc(-c4cccs4)n(N)c(=O)c23)CO1	7.3%	0.5	-36.4	31.6µM*	-7.1	1.4%
N#Cc1ccc(-c2nc3ccc(Br)cn3c2Cc2ccccc2)cc1	31.6µM*	.	-1.3	.	.	.
COC(=O)c1ccc(C(NC(=O)c2ccco2)[C@]2(C)C[C@H]2C2CCCCC2)cc1 (stereo not given in full)	.	-0.2	.	.	.	.
c1cc2cn[nH]c2cc1NC1CCCCCC1	-22.8%	-66.9*	-4.8	-7.4%	6.8	-0.5%
CC(=O)c1sc(N/N=C/c2cccc(O)c2)nc1C	18.2%	-0.5	.	-9.8%	4.3	0.7%
Cn1nc(C(F)(F)F)c(-c2ccc(Br)cc2)c1NC(=O)Nc1ccc(F)cc1F	7.1%[15.4 µM]	1.5	-60.8*	-20.0%	6.1	5.1%
CN(C)S(=O)(=O)c1ccc(C(=O)NCC(C)(C)CN=C2NS(=O)(=O)c3ccccc32)cc1	35.6%	0.8	-7.4	4.7%	33.9	9.7%
O=[N+]([O-])c1ccc(N2CCN(Cc3ccc([N+](=O)[O-])o3)CC2)cc1	-18.7%	-0.3	6.0	8.8%	?	1.9%
C=CCOC(=O)C(C(C)=O)C(NC(=O)OC)c1cccs1 (stereo not given)	.	1.0	.	.	.	.
O=C(Nc1ccc(N2CCN(Cc3ccccc3F)CC2)cc1)c1ccccc1[N+](=O)[O-]	-0.1%[15.4 µM]	0.4	-1.7	.	-10.6	-0.6%
COc1ccccc1C=CC(=O)C=Cc1ccccc1OC	-39.2%	.	-10.2	-14.8%	-1.4	.
O=C(c1ccc2c3c(cccc13)CC2)C1CCCN(Cc2cccnc2)C1 (stereo not given)	-4.5%[15.4 µM]	-0.6	-16.6	-12.9%	45.0	0.4%
CCc1nnc(N/N=C/c2ccc(N3CCC(C)CC3)c([N+](=O)[O-])c2)n1N	-30.5%	-27.1	-7.0	-9.0%	-28.1	0.6%
COc1ccc(C(=O)CSc2nnc(Cn3cnc4ccccc43)o2)cc1	-13.3%	1.9	1.5	39.8µM*	8.6	3.7%
Cc1ccc(Cl)cc1N1CCN(C(=O)C2CCN(S(=O)(=O)c3c(C)nn(C)c3C)CC2)CC1	-4.9%[15.4 µM]	0.0	-14.9	39.8µM*	-1.0	1.8%
CCc1ccc(C(c2ccccc2)c2c[nH]c3ccc(C)cc23)s1 (stereo not given)	.	.	?	.	.	2.4%
CCc1nnc(NC(=O)c2ccc(Cl)nc2)s1	-18.0%	-24.0	9.3	-7.7%	-22.3	0.9%
Cc1cc(C)n(/N=C\c2c(O)ccc3ccccc23)c(=O)c1C(N)=O	-2.2%	-32.4*	-10.8	10.2%	-0.5	-1.2%
CC(C)c1cc2c(c(O)c1O)[C@@]13CCCC(C)(C)C1CC2OC3=O (stereo not given in full)	.	-30.3*	.	-16.6%	-2.2	-0.7%
